In PubChem BioAssay (NCI):
The panel holds about 83,000 compounds, 20% with a hit somewhere; the sample as a whole holds those more often.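 Treatment: one concentration, 48 hours, 96-well format. Scoring: percent growth, with anything below 10 considered active.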 Unmarked numbers belong to inactive results. The source made the active and inactive calls.

What was measured:
Experiment in all cases: NCI-60 one-dose screen, 48 h (100 = growth as untreated, 0 = no growth, -100 = all killed)
Settings in all cases: 10 µM unless noted
[1] = system: DU-145 prostate
[2] = system: K-562 leukemia
[3] = system: MALME-3M melanoma
[4] = system: MDA-MB-231 breast
[5] = system: RXF 393 renal
[6] = system: SF-268 CNS
[7] = system: SF-295 CNS
[8] = system: SF-539 CNS
[9] = system: UACC-257 melanoma
[10] = system: M14 melanoma
[11] = system: HCT-15 colon
[12] = system: HT29 colon
[13] = system: SNB-75 CNS
[14] = system: SNB-19 CNS
[15] = system: U251 CNS
[16] = system: PC-3 prostate
[17] = system: SK-MEL-5 melanoma
[18] = system: UACC-62 melanoma
[19] = system: LOX IMVI melanoma
[20] = system: SK-MEL-28 melanoma

SMILES: COc1ccc(C2C(C#N)=C(N)Oc3c2sc2c(C)cccc32)cc1 (stereo not given)
- growth [1]: 22.4%
- growth [2]: 6.98% (active)
- growth [3]: 62.5%
- growth [4]: 16.6%
- growth [5]: -11.7% (active)
- growth [6]: 49.6%
- growth [7]: 3.47% (active)
- growth [8]: -16.8% (active)
- growth [9]: 72.1%
- growth [10]: 8.58% (active)
- growth [11]: 9.6% (active)
- growth [12]: 6.72% (active)
- growth [13]: -4.52% (active)
- growth [14]: 26.3%
- growth [15]: 25.4%
- growth [16]: 11.3%
- growth [17]: 29%
- growth [18]: 19.3%
- growth [19]: 17.2%
- growth [20]: 57.1%

SMILES: COc1cc(Nc2nc(NCCN)nc3cc[nH]c(=O)c23)cc(OC)c1
- growth [1]: 65%
- growth [2]: 75.8%
- growth [3]: 46.9%
- growth [4]: 75.7%
- growth [5]: 58.7%
- growth [6]: 77.3%
- growth [7]: 102%
- growth [8]: 76.3%
- growth [9]: 72.5%
- growth [10]: 49.7%
- growth [11]: 102%
- growth [12]: 73.6%
- growth [13]: 90.3%
- growth [14]: 102%
- growth [15]: 85.8%
- growth [16]: 113%
- growth [17]: 81.6%
- growth [18]: 57.2%
- growth [19]: 51.8%
- growth [20]: 102%

SMILES: Cc1cc(=O)oc2cc(OC(=O)CN3CCN(C)CC3)ccc12
- growth [1]: 109%
- growth [2]: 93.7%
- growth [3]: 112%
- growth [4]: 101%
- growth [5]: 101%
- growth [6]: 97.5%
- growth [7]: 101%
- growth [8]: 98.4%
- growth [9]: 109%
- growth [10]: 97.9%
- growth [11]: 98.9%
- growth [12]: 104%
- growth [13]: 74.5%
- growth [14]: 95.6%
- growth [15]: 105%
- growth [16]: 95.2%
- growth [17]: 101%
- growth [18]: 95.5%
- growth [19]: 97.9%
- growth [20]: 104%

SMILES: COc1cc(C(=O)/C=C/c2c(Cl)nc3sccn23)cc(OC)c1OC
- growth [1]: 83.8%
- growth [2]: 37.6%
- growth [3]: 91.9%
- growth [4]: 77.2%
- growth [5]: 79.5%
- growth [6]: 77.8%
- growth [7]: 112%
- growth [8]: 86.5%
- growth [9]: 71.3%
- growth [10]: 79.4%
- growth [11]: 59.4%
- growth [12]: 67.5%
- growth [13]: 70.9%
- growth [14]: 83%
- growth [15]: 77.4%
- growth [16]: 70.5%
- growth [17]: 86.4%
- growth [18]: 78.7%
- growth [19]: 63.8%
- growth [20]: 93.6%

SMILES: C=C1C(=O)O[C@H]2[C@H]1CC/C(COC(=O)CCC(=O)NCCOCCOCC(=O)Nc1ccc(OC)c(C(N)=O)c1O)=C\CC[C@@]1(C)O[C@@H]21
- growth [1]: 101%
- growth [2]: 86.2%
- growth [3]: 92.7%
- growth [4]: 95.2%
- growth [5]: 67.9%
- growth [6]: 95.2%
- growth [7]: 97.3%
- growth [8]: 88.8%
- growth [9]: 77.6%
- growth [10]: 93.3%
- growth [11]: 92.3%
- growth [12]: 101%
- growth [13]: 95.6%
- growth [14]: 99%
- growth [15]: 94.9%
- growth [16]: 101%
- growth [17]: 102%
- growth [18]: 89.2%
- growth [19]: 87.7%
- growth [20]: 93.2%

SMILES: CN(C)CCNc1nc2ccccc2c2c(=O)c3cc(F)ccc3sc12
- growth [1]: 28.1%
- growth [2]: -36.5% (active)
- growth [3]: 81.9%
- growth [4]: 6.88% (active)
- growth [5]: 40%
- growth [6]: 45.6%
- growth [7]: 71.7%
- growth [8]: 45.3%
- growth [9]: 91.9%
- growth [10]: -77.9% (active)
- growth [11]: 22.7%
- growth [12]: -3.23% (active)
- growth [13]: 54.9%
- growth [14]: 55.4%
- growth [15]: 41.4%
- growth [16]: 40.4%
- growth [17]: 83.5%
- growth [18]: 53.4%
- growth [19]: -64.3% (active)
- growth [20]: 55.6%

SMILES: Oc1ccc(C#CCOc2ccccc2)cc1CNCCN(Cc1ccccn1)Cc1ccccn1
- growth [1]: 28.6%
- growth [2]: 8.65% (active)
- growth [3]: 25.2%
- growth [4]: 47%
- growth [5]: 16%
- growth [6]: 13%
- growth [7]: 4.52% (active)
- growth [8]: 11.3%
- growth [9]: 15.4%
- growth [10]: 6.22% (active)
- growth [11]: 4.51% (active)
- growth [12]: 25.5%
- growth [13]: 25.6%
- growth [14]: 20.7%
- growth [15]: 7.44% (active)
- growth [16]: 27.7%
- growth [17]: 1.89% (active)
- growth [18]: 9.83% (active)
- growth [19]: 3.51% (active)
- growth [20]: 32.9%

SMILES: Cc1cccc(OCC(O)CN2CCN(c3ccc(Cl)cc3)CC2)c1 (stereo not given)
- growth [1]: 113%
- growth [2]: 96.9%
- growth [3]: 153%
- growth [4]: 98.7%
- growth [5]: 118%
- growth [6]: 99.4%
- growth [7]: 94.5%
- growth [8]: 104%
- growth [9]: 108%
- growth [10]: 94.7%
- growth [11]: 117%
- growth [12]: 104%
- growth [13]: 95.1%
- growth [14]: 99.8%
- growth [15]: 104%
- growth [16]: 86.5%
- growth [17]: 100%
- growth [18]: 94.2%
- growth [19]: 96.8%
- growth [20]: 100%

SMILES: c1cc(NCCc2ccncc2)nc(-n2cnc3ccccc32)c1
- growth [1]: 85.7%
- growth [2]: 88.6%
- growth [3]: 103%
- growth [4]: 98.2%
- growth [5]: 82.7%
- growth [6]: 82.3%
- growth [7]: 105%
- growth [8]: 90.3%
- growth [9]: 93.8%
- growth [10]: 94%
- growth [11]: 90.1%
- growth [12]: 92.7%
- growth [13]: 112%
- growth [14]: 99.9%
- growth [15]: 82.2%
- growth [16]: 83%
- growth [17]: 93.7%
- growth [18]: 91.2%
- growth [19]: 79.4%
- growth [20]: 109%

SMILES: Cc1ccc(C2CC(c3ccc(Nc4ccnc5cc(Cl)ccc45)cc3)=NN2C=O)cc1 (stereo not given)
- growth [1]: 68.4%
- growth [2]: 16.2%
- growth [3]: 46.5%
- growth [4]: 66.2%
- growth [5]: 61.7%
- growth [6]: 48.5%
- growth [7]: 31.2%
- growth [8]: 91%
- growth [9]: 79.8%
- growth [10]: 45.8%
- growth [11]: 18.6%
- growth [12]: 41.8%
- growth [13]: 76.3%
- growth [14]: 74.4%
- growth [15]: 58.6%
- growth [16]: 57.4%
- growth [17]: 10.4%
- growth [18]: 36.9%
- growth [19]: 34%
- growth [20]: 51.7%

SMILES: NC[C@@H]1O[C@H](O[C@@H]2[C@@H](CO)OC(O[C@@H]3[C@@H](O)[C@H](N)C[C@H](N)[C@H]3OC3O[C@H](CN)[C@@H](O)[C@H](O)[C@H]3N)[C@@H]2O)[C@H](N)[C@@H](O)[C@@H]1O (stereo not given in full)
- growth [1]: 112%
- growth [2]: 113%
- growth [3]: 105%
- growth [4]: 104%
- growth [5]: 114%
- growth [6]: 113%
- growth [7]: 107%
- growth [8]: 89.3%
- growth [9]: 106%
- growth [10]: 104%
- growth [11]: 103%
- growth [12]: 109%
- growth [13]: 106%
- growth [14]: 115%
- growth [15]: 102%
- growth [16]: 111%
- growth [17]: 106%
- growth [18]: 118%
- growth [19]: 101%
- growth [20]: 111%

SMILES: C#Cc1cccc(NC(=O)Nc2ccccc2NC(=O)CCl)c1
- growth [1]: 6.7% [8.25 µM] (active)
- growth [2]: 9.69% [8.25 µM] (active)
- growth [3]: -19.1% [8.25 µM] (active)
- growth [4]: -71.7% [8.25 µM] (active)
- growth [5]: -81.1% [8.25 µM] (active)
- growth [6]: -17.4% [8.25 µM] (active)
- growth [7]: 38.7% [8.25 µM]
- growth [8]: -70.8% [8.25 µM] (active)
- growth [9]: -12.6% [8.25 µM] (active)
- growth [10]: -22.2% [8.25 µM] (active)
- growth [11]: -19.8% [8.25 µM] (active)
- growth [12]: -15.5% [8.25 µM] (active)
- growth [13]: -83.9% [8.25 µM] (active)
- growth [14]: 19.7% [8.25 µM]
- growth [15]: -85.2% [8.25 µM] (active)
- growth [16]: -29% [8.25 µM] (active)
- growth [17]: -94.8% [8.25 µM] (active)
- growth [18]: -94.1% [8.25 µM] (active)
- growth [19]: -94.4% [8.25 µM] (active)
- growth [20]: -10.4% [8.25 µM] (active)

SMILES: C[C@]12CC[C@@H]3c4cc(OC(F)F)c(OS(N)(=O)=O)cc4CC[C@H]3[C@@H]1CC[C@@H]2O
- growth [1]: 9.26% (active)
- growth [2]: 12.3%
- growth [3]: 26.4%
- growth [4]: 43.3%
- growth [5]: -5.44% (active)
- growth [6]: 49.6%
- growth [7]: 2.5% (active)
- growth [8]: -3.28% (active)
- growth [9]: 67.4%
- growth [10]: 5.82% (active)
- growth [11]: 13.2%
- growth [12]: 13.9%
- growth [13]: -15.7% (active)
- growth [14]: 48.4%
- growth [15]: 28.2%
- growth [16]: 25.5%
- growth [17]: 6.56% (active)
- growth [18]: 55.7%
- growth [19]: 28.6%
- growth [20]: 53.6%

SMILES: O=c1cc(SCc2ccccc2)nc[nH]1
- growth [1]: 121%
- growth [2]: 113%
- growth [3]: 111%
- growth [4]: 113%
- growth [5]: 124%
- growth [6]: 106%
- growth [7]: 100%
- growth [8]: 108%
- growth [9]: 108%
- growth [10]: 106%
- growth [11]: 105%
- growth [12]: 109%
- growth [13]: 93.7%
- growth [14]: 107%
- growth [15]: 107%
- growth [16]: 97.7%
- growth [17]: 113%
- growth [18]: 108%
- growth [19]: 107%
- growth [20]: 133%

SMILES: COc1ccn2c(C(C)=O)cc(C(=O)c3ccc4c(c3)Sc3ccccc3N4)c2c1
- growth [1]: -18.3% (active)
- growth [2]: 7.02% (active)
- growth [3]: 85.9%
- growth [4]: -17.2% (active)
- growth [5]: 51.9%
- growth [6]: 22.2%
- growth [7]: 13.9%
- growth [8]: -11.8% (active)
- growth [9]: 52%
- growth [10]: 9.58% (active)
- growth [11]: 15%
- growth [12]: -0.653% (active)
- growth [13]: 21.1%
- growth [14]: 40.3%
- growth [15]: 17.9%
- growth [16]: 23.8%
- growth [17]: -39.7% (active)
- growth [18]: 35.9%
- growth [19]: 19.7%
- growth [20]: 46.7%
